Data published in PubChem BioAssay (EPA / NIEHS).
Active and inactive are the calls of the source. Rule for the calls, unless noted: active = hit-call score of the fitted dose curve at least 0.9, where 1 is the maximum; inactive = score below 0.9.

Read-out: UDP glucuronosyltransferase (UGT1A1), UGT1A1 (gene 54658)
Test: LTEA_HepaRG_UGT1A1: Life Technologies and Expression Analysis (LTEA) Assay for UDP glucuronosyltransferase (UGT1A1) using HepaRG (AID 2283538)
Conditions: mRNA level, 48 h; actives raise or lower the signal
Outline: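 Cells are plated, cultured 48 h, switched to serum-free induction medium, then dosed 48 h at eight concentrations (max 100 uM, 0.5% DMSO). RNA is isolated and UGT1A1 expression measured by qRT-PCR; changes versus DMSO are fitted in both directions.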
With `CCCCCCC(=O)O` the outcome was “inactive”.
In the case of `CCCCCCCCCCCCc1ccccc1S(=O)(=O)O`, the AC50 is reported as 12 µM (active).
With `OCCC(F)(F)C(F)(F)C(F)(F)C(F)(F)C(F)(F)C(F)(F)F` the outcome was “inactive”.
For `COCC(C)O` (stereo not given), the outcome was “inactive”.
In the case of `CC(C)CCCCCCOC(=O)CCCCC(=O)OCCCCCCC(C)C`, the outcome is reported as “inactive”.
With `O=C(O)c1ccccc1C(c1ccc(O)cc1)c1ccc(O)cc1` the outcome was “inactive”.
In the case of `CCCCCCCCOC(=O)CCCCCCCCC(=O)OCCCCCCCC`, the outcome is reported as “inactive”.
For `CCc1nn(C2CCCCC2)c2cc(C3(C#N)CCC(C(=O)O)CC3)ccc12` (stereo not given), the AC50 was 11.8 µM (active).
For `C[C@@H]1C[C@H]2[C@@H]3CCC4=CC(=O)C=C[C@]4(C)[C@@]3(F)[C@@H](O)C[C@]2(C)[C@@]1(O)C(=O)COP(=O)(O)O`, the outcome was “inactive”.
For `CC1=C(/C=C/C(C)=C/C=C/C(C)=C/C(=O)O)C(C)(C)CCC1`, the AC50 was 13 µM (active).
For `NC(=O)N1C(=O)C(C(=O)c2cc(Cl)cs2)c2cc(F)c(Cl)cc21` (stereo not given), the AC50 was 38.7 µM (active).
For `OCCC(F)(F)C(F)(F)C(F)(F)C(F)(F)C(F)(F)C(F)(F)C(F)(F)C(F)(F)F`, the outcome was “inactive”.
With `CN1CCN(c2ccccc2/C=C2\SCCN(c3ccc(Cl)c(Cl)c3)C2=O)CC1` the AC50 was 50 µM (active).
For `OC1CCCCC1`, the outcome was “inactive”.
In the case of `CCCCOCCO`, the outcome is reported as “inactive”.
For `NC(=O)N(O)[C@@H]1C=C[C@H](Oc2cccc(Oc3ccc(F)cc3)c2)C1`, the AC50 was 75.5 µM (active).
With `CC(=O)NC1(c2cccc(F)c2)CCN(CC[C@@]2(c3ccc(Cl)c(Cl)c3)CN(c3ccccc3)C(=O)CO2)CC1` the AC50 was 41.5 µM (active).
With `Cc1cc(C)c(O)c(C)c1` the AC50 was 8.27 µM (active).
In the case of `CCN(CC)CCNc1ccc(CNC=O)c2sc3ccc(OC)cc3c(=O)c12`, the AC50 is reported as 44 µM (active).
For `COc1ccc([N+](=O)[O-])cc1N`, the AC50 was 50 µM (active).
For `Cc1cc(CCN2CCN(c3nsc4ccccc34)CC2)cc2c1NC(=O)CC2(C)C`, the AC50 was 91.6 µM (active).
In the case of `CCCCCCCCCCCCCCCS(=O)(=O)Oc1ccccc1`, the AC50 is reported as 8.01 µM (active).
For `CCCCC(CC)COC(=O)CCCCC(=O)OCc1ccccc1` (stereo not given), the outcome was “inactive”.
For `c1ccc2c(c1)Cc1ccccc1-2`, the outcome was “inactive”.
For `CC[C@H](C)[C@@H](C(=O)O)n1sc2ccccc2c1=O`, the outcome was “inactive”.
In the case of `O=C(OCCOCCOC(=O)c1ccccc1)c1ccccc1`, the outcome is reported as “inactive”.
For `CC(O)CO` (stereo not given), the outcome was “inactive”.
With `CCC(C)(C)C1CCC(O)CC1` (stereo not given) the outcome was “inactive”.
In the case of `CN1CCC[C@H]1c1cccnc1`, the outcome is reported as “inactive”.

Read-out: X-box binding protein 1 (XBP1), XBP1 (gene 7494)
Test: LTEA_HepaRG_XBP1: Life Technologies and Expression Analysis (LTEA) Assay for X-box binding protein 1 (XBP1) using HepaRG (AID 2283540)
Conditions: mRNA level, 48 h; actives raise or lower the signal
Outline: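 Differentiated human HepaRG cells in serum-free induction medium were exposed in duplicate for 48 h to eight half-log concentrations up to 100 uM in 0.5% DMSO. XBP1 mRNA was quantified by qRT-PCR, normalised to ACTB, GAPDH and POLR2A, with bidirectional fitting against DMSO.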
For `CCCCCCC(=O)O`, the outcome was “inactive”.
In the case of `CCCCCCCCCCCCc1ccccc1S(=O)(=O)O`, the outcome is reported as “inactive”.
With `OCCC(F)(F)C(F)(F)C(F)(F)C(F)(F)C(F)(F)C(F)(F)F` the outcome was “inactive”.
In the case of `COCC(C)O` (stereo not given), the outcome is reported as “inactive”.
In the case of `CC(C)CCCCCCOC(=O)CCCCC(=O)OCCCCCCC(C)C`, the outcome is reported as “inactive”.
In the case of `O=C(O)c1ccccc1C(c1ccc(O)cc1)c1ccc(O)cc1`, the outcome is reported as “inactive”.
With `CCCCCCCCOC(=O)CCCCCCCCC(=O)OCCCCCCCC` the outcome was “inactive”.
In the case of `CCc1nn(C2CCCCC2)c2cc(C3(C#N)CCC(C(=O)O)CC3)ccc12` (stereo not given), the outcome is reported as “inactive”.
In the case of `C[C@@H]1C[C@H]2[C@@H]3CCC4=CC(=O)C=C[C@]4(C)[C@@]3(F)[C@@H](O)C[C@]2(C)[C@@]1(O)C(=O)COP(=O)(O)O`, the outcome is reported as “inactive”.
For `CC1=C(/C=C/C(C)=C/C=C/C(C)=C/C(=O)O)C(C)(C)CCC1`, the outcome was “inactive”.
For `NC(=O)N1C(=O)C(C(=O)c2cc(Cl)cs2)c2cc(F)c(Cl)cc21` (stereo not given), the AC50 was 12.9 µM (active).
With `OCCC(F)(F)C(F)(F)C(F)(F)C(F)(F)C(F)(F)C(F)(F)C(F)(F)C(F)(F)F` the outcome was “inactive”.
In the case of `CN1CCN(c2ccccc2/C=C2\SCCN(c3ccc(Cl)c(Cl)c3)C2=O)CC1`, the outcome is reported as “inactive”.
For `OC1CCCCC1`, the outcome was “inactive”.
In the case of `CCCCOCCO`, the outcome is reported as “inactive”.
In the case of `NC(=O)N(O)[C@@H]1C=C[C@H](Oc2cccc(Oc3ccc(F)cc3)c2)C1`, the AC50 is reported as 28.2 µM (active).
In the case of `CC(=O)NC1(c2cccc(F)c2)CCN(CC[C@@]2(c3ccc(Cl)c(Cl)c3)CN(c3ccccc3)C(=O)CO2)CC1`, the outcome is reported as “inactive”.
For `Cc1cc(C)c(O)c(C)c1`, the outcome was “inactive”.
In the case of `CCN(CC)CCNc1ccc(CNC=O)c2sc3ccc(OC)cc3c(=O)c12`, the AC50 is reported as 30.6 µM (active).
With `COc1ccc([N+](=O)[O-])cc1N` the outcome was “inactive”.
In the case of `Cc1cc(CCN2CCN(c3nsc4ccccc34)CC2)cc2c1NC(=O)CC2(C)C`, the outcome is reported as “inactive”.
With `CCCCCCCCCCCCCCCS(=O)(=O)Oc1ccccc1` the outcome was “inactive”.
With `CCCCC(CC)COC(=O)CCCCC(=O)OCc1ccccc1` (stereo not given) the outcome was “inactive”.
With `c1ccc2c(c1)Cc1ccccc1-2` the outcome was “inactive”.
For `CC[C@H](C)[C@@H](C(=O)O)n1sc2ccccc2c1=O`, the outcome was “inactive”.
For `O=C(OCCOCCOC(=O)c1ccccc1)c1ccccc1`, the outcome was “inactive”.
With `CC(O)CO` (stereo not given) the outcome was “inactive”.
For `CCC(C)(C)C1CCC(O)CC1` (stereo not given), the outcome was “inactive”.
With `CN1CCC[C@H]1c1cccnc1` the outcome was “inactive”.

Read-out: not listed separately
Test: LTEA_HepaRG_LDH_cytotoxicity: Cytotoxicity Assessment in the Life Technologies and Expression Analysis (LTEA) Assay (AID 2283563; active = hit-call score of the fitted dose curve at least 0.9, where 1 is the maximum;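 for AC50: LDH activity released into spent culture medium as a marker of cell death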)
Conditions: not given
Outline: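 Differentiated human HepaRG cells, plated 48 h beforehand, were switched to serum-free induction medium and exposed for 48 h to eight half-log concentrations (top 100 uM) in 0.5% DMSO. LDH was measured in spent medium; activity was fitted relative to DMSO vehicle.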
In the case of `CCCCCCC(=O)O`, the outcome is reported as “inactive”.
In the case of `CCCCCCCCCCCCc1ccccc1S(=O)(=O)O`, the AC50 is reported as 77.7 µM (active).
In the case of `OCCC(F)(F)C(F)(F)C(F)(F)C(F)(F)C(F)(F)C(F)(F)F`, the outcome is reported as “inactive”.
In the case of `COCC(C)O` (stereo not given), the outcome is reported as “inactive”.
For `CC(C)CCCCCCOC(=O)CCCCC(=O)OCCCCCCC(C)C`, the outcome was “inactive”.
With `O=C(O)c1ccccc1C(c1ccc(O)cc1)c1ccc(O)cc1` the outcome was “inactive”.
In the case of `CCCCCCCCOC(=O)CCCCCCCCC(=O)OCCCCCCCC`, the outcome is reported as “inactive”.
In the case of `CCc1nn(C2CCCCC2)c2cc(C3(C#N)CCC(C(=O)O)CC3)ccc12` (stereo not given), the outcome is reported as “inactive”.
With `C[C@@H]1C[C@H]2[C@@H]3CCC4=CC(=O)C=C[C@]4(C)[C@@]3(F)[C@@H](O)C[C@]2(C)[C@@]1(O)C(=O)COP(=O)(O)O` the outcome was “inactive”.
With `CC1=C(/C=C/C(C)=C/C=C/C(C)=C/C(=O)O)C(C)(C)CCC1` the outcome was “inactive”.
For `NC(=O)N1C(=O)C(C(=O)c2cc(Cl)cs2)c2cc(F)c(Cl)cc21` (stereo not given), the AC50 was 15.8 µM (active).
In the case of `OCCC(F)(F)C(F)(F)C(F)(F)C(F)(F)C(F)(F)C(F)(F)C(F)(F)C(F)(F)F`, the outcome is reported as “inactive”.
For `CN1CCN(c2ccccc2/C=C2\SCCN(c3ccc(Cl)c(Cl)c3)C2=O)CC1`, the AC50 was 69.7 µM (active).
With `OC1CCCCC1` the outcome was “inactive”.
In the case of `CCCCOCCO`, the outcome is reported as “inactive”.
In the case of `NC(=O)N(O)[C@@H]1C=C[C@H](Oc2cccc(Oc3ccc(F)cc3)c2)C1`, the AC50 is reported as 73.5 µM (active).
In the case of `Cc1cc(C)c(O)c(C)c1`, the outcome is reported as “inactive”.
In the case of `CCN(CC)CCNc1ccc(CNC=O)c2sc3ccc(OC)cc3c(=O)c12`, the AC50 is reported as 80.1 µM (active).
In the case of `COc1ccc([N+](=O)[O-])cc1N`, the outcome is reported as “inactive”.
For `Cc1cc(CCN2CCN(c3nsc4ccccc34)CC2)cc2c1NC(=O)CC2(C)C`, the AC50 was 76.8 µM (active).
In the case of `CCCCCCCCCCCCCCCS(=O)(=O)Oc1ccccc1`, the outcome is reported as “inactive”.
With `CCCCC(CC)COC(=O)CCCCC(=O)OCc1ccccc1` (stereo not given) the outcome was “inactive”.
In the case of `c1ccc2c(c1)Cc1ccccc1-2`, the outcome is reported as “inactive”.
With `CC[C@H](C)[C@@H](C(=O)O)n1sc2ccccc2c1=O` the outcome was “inactive”.
With `O=C(OCCOCCOC(=O)c1ccccc1)c1ccccc1` the outcome was “inactive”.
For `CCC(C)(C)C1CCC(O)CC1` (stereo not given), the outcome was “inactive”.
For `CN1CCC[C@H]1c1cccnc1`, the outcome was “inactive”.
